High-throughput results from PubChem.
Neddylation inh: blocks human cullin neddylation; AID 651699; TR-FRET cullin neddylation, biochemical; inhibition, % at 25 µM; hit rate 0.58% among 360,000; P61081+Q13564; in the data active = inhibition above about 36%
Vif inh: blocks HIV Vif function. hit rate 0.35% among 340,000. HEK293T cells, Vif self-association by quenched fluorescence, imaging, 24 h. inhibition, % at 7.49 µM. AID 602346; in the data active = inhibition above about 50%, passing the limit was not always enough; inconclusive = no clear call, values can overlap the other calls; inactive = below about 31%
GSIS activator: primary screen for activators of insulin secretion dependent on glucose, INS-1E cells, GLuc reporter luminescence | hit rate 0.61% among 370,000 | AID 743287 | INS-1E GLuc reporter insulin secretion, 2-3 h | activation, % at 16.6 µM;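 active = lowest replicate activation of at least 40%, so every replicate reaches that level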
A1 inh: inhibitors of the anti-apoptotic protein A1, read as caspase activation. AID 2462. hit rate 0.066% among 330,000. caspase activation, % (test concentration not listed). MEF A1-2A-BIM cells, Caspase-Glo 3/7 luminescence, 3 h; percent of clofoctol response, vehicle zero;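 active = over half of replicate activation scores above 10%, or exactly half above 10 with the replicate mean above 10; inconclusive = replicate mean below 10 yet half the replicates above 10; inactive = over half of replicates below 10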
dFosB act: mouse delta FosB homodimer activation; P13346; purified delta FosB, TAMRA-CDK5 oligo fluorescence polarization; percent of positive-control signal above neutral wells; activation, % at 25 µM; hit rate 0.99% among 340,000; AID 493131;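 active = mean activation above about 17%, with every replicate also reaching it, limit read from the data, passing the limit was not always enough; inconclusive = only one of the two conditions met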
Target sequence (P13346 whole entry, looked up): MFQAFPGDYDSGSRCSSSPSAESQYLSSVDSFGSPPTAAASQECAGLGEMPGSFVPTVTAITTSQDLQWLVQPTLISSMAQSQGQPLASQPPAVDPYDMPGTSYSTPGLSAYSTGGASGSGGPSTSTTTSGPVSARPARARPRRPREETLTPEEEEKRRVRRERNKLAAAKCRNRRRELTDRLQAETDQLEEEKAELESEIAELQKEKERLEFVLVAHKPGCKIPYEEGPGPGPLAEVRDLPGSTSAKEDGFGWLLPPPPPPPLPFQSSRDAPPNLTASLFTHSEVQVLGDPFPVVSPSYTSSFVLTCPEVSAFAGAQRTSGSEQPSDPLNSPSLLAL
Each line names hits and unclear results; the compound was inactive in the other large screens. The list is not random: actives were taken first. Their share in the collection is about 1.9%.

CCc1nnc(NC(=O)CSc2nnc(-c3ccccc3NC(=O)c3ccccc3)o2)s1	GSIS activator 52.0
CCN1CCN(Cc2ccc(NC(=O)c3cccc(-c4ccc5nc(NC(=O)C6CC6)sc5n4)c3)cc2C(F)(F)F)CC1	GSIS activator 143.1 (no result: Neddylation inh, Vif inh, A1 inh, dFosB act)
CC1CCC(C(C)C)C(OCC(O)CNC(C)c2ccccc2)C1 (stereo unspecified)	GSIS activator 199
CN1CCN(c2ccc(NC(=O)c3ccc(Oc4ccccc4)cc3)cc2)CC1	GSIS activator 50.3
CO[C@@H]1CN(C)C(=O)c2cc(NC(=O)C3CCC3)ccc2OC[C@H](C)N(Cc2ccc(F)cc2)C[C@@H]1C	none (no result: Neddylation inh, Vif inh, A1 inh, dFosB act)
C/C=C/COC(=O)c1[nH]c2c(c1C)C(=O)CC(c1ccc(N(C)C)cc1)C2 (stereo unspecified)	dFosB act 84.6
Cc1ccc(CN(C(=O)c2cccs2)C2CCS(=O)(=O)C2)cc1 (stereo unspecified)	GSIS activator 57
C/C(=N\NC(=O)c1ccc(NS(=O)(=O)c2cccs2)cc1)c1ccc(O)cc1O	Neddylation inh 42
O=C(Cc1cccc2ccccc12)NN1C(=O)/C(=C\c2cccnc2)SC1=S	dFosB act 141
O=C(CN1C(=O)/C(=C/c2ccc(F)cc2)SC1=S)NC1C=CS(=O)(=O)C1 (stereo unspecified)	dFosB act 26
CN=C1SC(CC(=O)Nc2ccccc2F)C(=O)N1/N=C/c1ccc(O)c(OC)c1 (stereo unspecified)	none (no result: GSIS activator)
CCc1cccc(OCC2Cn3c(nc4c3c(=O)n(C)c(=O)n4C)O2)c1 (stereo unspecified)	none
Cn1cc(Br)c(C(=O)NNC(=O)c2ccc(Br)cc2)n1	none (no result: GSIS activator)
C[C@@H]1CCCCO[C@@H](CN(C)Cc2ccccc2)[C@H](C)CN([C@@H](C)CO)C(=O)c2cc(NC(=O)Nc3ccc(F)cc3)ccc2O1	none (no result: Neddylation inh, Vif inh, A1 inh, dFosB act)
COc1ccc(C2(C(=O)Nc3nncs3)CCCC2)cc1	none
O=C(O)COc1ccc(NC(=O)c2ccc3c(c2)C(=O)N(C2CCCCC2)C3=O)cc1	none
CO[C@@H]1CN(C)C(=O)c2ccc(NC(C)=O)cc2OC[C@@H](C)N(Cc2nccs2)C[C@H]1C	none (no result: Neddylation inh, Vif inh, A1 inh, dFosB act)
O=C(C1CCCC1)N1CC(=O)N2[C@@H](CO)[C@@H](c3ccc(-c4ccccc4F)cc3)[C@@H]2C1	none (no result: Neddylation inh, Vif inh, A1 inh, dFosB act)
O=C(CSc1ncccn1)N1CCN(S(=O)(=O)c2ccccc2)CC1	GSIS activator 50.7
O=S1(=O)Nc2c(ccc3cccnc23)-c2ccccc21	Neddylation inh 52 (no result: GSIS activator)
CNc1nc(Sc2cccc(C(F)(F)F)c2)cc(C(F)(F)F)n1	none
NNc1nc(-c2ccccc2)c2cc(Br)ccc2n1	GSIS activator 49 (no result: Vif inh)
CC(C)CN1CCN(C(=O)COC(=O)c2ccc(S(C)(=O)=O)c([N+](=O)[O-])c2)CC1	GSIS activator 138.3 (no result: Vif inh, A1 inh, dFosB act)
CCC(=O)N1C[C@H](C)[C@H](OC)CN(C)C(=O)c2ccc(NC(=O)COC)cc2OC[C@@H]1C	none (no result: Neddylation inh, Vif inh, A1 inh, dFosB act)
COc1ccc(N/C=C/C(=O)c2ccc(Cl)cc2)cc1	GSIS activator 112
COc1ccc(C(C(=O)NC2CCCC2)N(C(=O)c2snc(C(N)=O)c2N)c2ccccc2OC)cc1OC (stereo unspecified)	Neddylation inh 42
COc1cc(/C=N/NC(=O)CCC(=O)NC2CCCCC2)ccc1C	Vif inh 51
O=C(Nc1ccc2c(c1)OCO2)c1cc2ncc(Br)cn2n1	dFosB act 27.6 (no result: A1 inh)
Oc1ccc(-c2nc(-c3ccc(O)c(O)c3)cs2)cc1	Vif inh 64 (no result: GSIS activator)
CCC(=O)N1[C@@H]2c3ccc(C4=CCCC4)c(=O)n3C[C@@H]2[C@@H](CO)[C@@H]1C(=O)NCc1ccc(F)cc1	none (no result: Neddylation inh, Vif inh, A1 inh, dFosB act)
C=CCn1c(SC2CCOC2=O)nc2sc(CC)cc2c1=O (stereo unspecified)	GSIS activator 58.6
O=C(O)c1cc(N2CCOCC2)nc2ccccc12	none (not shown: Neddylation inh)
O=C(C[C@@H]1CC[C@H]2[C@@H](COC[C@H](O)CN2CC2CC2)O1)NCc1ccc(Cl)cc1	none (no result: Neddylation inh, Vif inh, A1 inh, dFosB act)
Cc1ccc2c(c1)C(=O)C(=O)N2Cc1ccc(Br)cc1	A1 inh 5.9
COc1ccc(NC(=O)Cn2c(CCC(=O)O)ccc2-c2ccccc2)cc1	none
Cc1ccc(-c2cc(C(=O)OCC(=O)NC3CC3)c3ccccc3n2)cc1	Neddylation inh 47 (not shown: A1 inh)
COc1cc2c(cc1OC)-c1cc(NC3CCCCCCC3)nc(=O)n1CC2	none (no result: GSIS activator)
CCN1CCCC1CNC(=O)c1cc2cc(F)ccc2[nH]1 (stereo unspecified)	Neddylation inh 45
O=C(O)CCc1ccc(-c2ccccc2)n1CC1CCCO1 (stereo unspecified)	Neddylation inh 52 (not shown: GSIS activator)
CN(C)c1ccc(/C=N/NC(=O)CNC(=O)/C=C/c2ccccc2)cc1	none
CCCNC(=O)C[C@@H]1CC[C@@H]2[C@@H](COc3ccc(NC(=O)c4cccc(Cl)c4)cc3C(=O)N2C)O1	none (no result: Neddylation inh, Vif inh, A1 inh, dFosB act)
Cn1c(SCC(=O)NCc2cccs2)nnc1-c1ccncc1	Vif inh 59.4
CCCCCc1ccc(-c2cn(CN3C(=O)c4ccccc4C3=O)nn2)cc1	Vif inh 65.4
CC(C)NC(=O)N(C)C[C@@H]1Oc2c(NS(C)(=O)=O)cccc2C(=O)N(C)C[C@H]1C	none (no result: Neddylation inh, Vif inh, A1 inh, dFosB act)
COc1ccc(NC(=S)N2CCN(C/C=C/c3ccccc3)CC2)cc1OC	Vif inh 65
COc1ccc(/C=C2\SC(=S)N(CC(=O)NC3C=CS(=O)(=O)C3)C2=O)cc1 (stereo unspecified)	dFosB act 85
COc1ccc(CNC(=O)COC(=O)c2cc(C)nc3ccccc23)cc1	GSIS activator 46
COc1ccccc1CNC(=O)c1cc2ccccc2o1	none
CCCc1cc(=O)oc2cc(OCC(=O)NC3CCN(Cc4ccccc4)CC3)ccc12	GSIS activator 44.0
COc1cc2c(cc1OC)-c1cc(NC3CCCCC3)nc(=O)n1CC2	GSIS activator 72.4
C[C@H](CO)N1C[C@H](C)[C@H](CN(C)S(C)(=O)=O)OCCCC[C@H](C)Oc2ccc(NS(=O)(=O)c3cccs3)cc2C1=O	none (no result: Neddylation inh, Vif inh, A1 inh, dFosB act)
C[C@@H]1CN([C@@H](C)CO)C(=O)CCCn2cc(nn2)CO[C@@H]1CN(C)Cc1ccncc1	none (no result: Neddylation inh, Vif inh, A1 inh, dFosB act)
CC(OC(=O)c1cccc(N(C)C)c1)C(=O)N1CCc2ccccc2C1 (stereo unspecified)	none (not shown: Neddylation inh, GSIS activator)
NC(=O)c1nsc(C(=O)N(c2cccc(F)c2)C(C(=O)NCc2ccccc2)c2ccc(O)cc2)c1N (stereo unspecified)	none
C[C@@H]1CN([C@@H](C)CO)S(=O)(=O)c2ccc(C3=CCCCC3)cc2O[C@H]1CN(C)C(=O)CN(C)C	none (no result: Neddylation inh, Vif inh, A1 inh, dFosB act)
Cc1ccccc1S(=O)(=O)Nc1nc2ccccc2nc1NCCO	Vif inh 51.5
Cc1ccc(NC(=O)c2cccc(C(F)(F)F)c2)cc1NC(=O)c1[nH]cnc1C(N)=O	none
CCC(=O)Nc1cc2nn(-c3ccc(OC)cc3)nc2cc1C	GSIS activator 108 (not shown: Neddylation inh)
COc1cccc(Nc2nc3ccccc3n3nnnc23)c1	Neddylation inh 44 (not shown: GSIS activator)
COCc1cn(CC[C@H]2CC[C@H](NC(=O)Nc3ccc(F)cc3)[C@H](CO)O2)nn1	none (no result: Neddylation inh, Vif inh, A1 inh, dFosB act)
